# This is a sample that favours compounds with a hit; in the whole collection about 21% have one here.
# CHX counter – Cycloheximide Counterscreen for Small Molecule Inhibitors of Shiga Toxin | cell reporter, cycloheximide protein synthesis inhibition counterscreen | max response, % | hit rate 12% among 300,000 | AID 2314, 2010; in the data active = max response mostly above about 13%, no sharp cut-off; inactive = mostly below about 14%; also: read at 38.3 µM for the half of the compounds with a filed dose; 0% is about no effect
# Shiga toxin inh – A qHTS for Small Molecule Inhibitors of Shiga Toxin. inhibition, % at 38.7 µM. hit rate 9.2% among 290,000. Vero cells, Shiga toxin protein synthesis inhibition reporter; in the data active = inhibition mostly above about 28%, no sharp cut-off; inactive = mostly below about 43%; also: 0% is about no effect
# Sm TGR block – qHTS Assay for the Inhibitors of Schistosoma Mansoni Peroxiredoxins | Schistosoma mansoni thioredoxin glutathione reductase (TGR), Q962Y6 | purified TGR, DTNB reduction, TNB absorbance 405 nm | Potency, µM (titrated, usually from 114 µM), inactives show at the highest dose activity change, negative = inhibition, hits mostly inhibitors | hit rate 3% among 360,000 | AID 485364, 2010; also: potency is read from the fitted curve at half-maximal effect; % is scaled to controls: 0 for no effect and ±100 for the full control effect; nearly all actives have a fitted effect of over 60% in size
#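 Kinetic colorimetric format: TGR-catalysed, NADPH-driven DTNB reduction monitored via TNB absorbance. Enzyme dispensed at 20 nM; compound exposure 15 min at room temperature before reaction start.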
# NS1 function inh – qHTS Assay for Inhibitors of Influenza NS1 Protein Function | hit rate 0.4% among 270,000 | Potency, µM (titrated, usually from 46.1 µM), without a hit: at the highest dose activity, positive = more growth; calls by dose curve; also: potency is read from the fitted curve at half-maximal effect; actives are rising curves; nearly all actives have a fitted effect of over 50% in size
#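 Growth recovery, yeast-based: influenza A NS1 expressed in S. cerevisiae causes slow growth, and suppressors are detected by OD600. The parent strain without NS1 is used as positive control.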
# Pf growth 48h – Primary qHTS for delayed death inhibitors of the malarial parasite plastid, 48 hour incubation; P. falciparum luciferase growth in erythrocytes, 48 h; Potency, µM (doses to about 28.7 µM), for inactives: at the top dose activity change, negative = inhibition, hits mostly inhibitors; hit rate 5.9% among 310,000; AID 504832, 2011; also: potency is read from the fitted curve at half-maximal effect; % is scaled to controls: 0 for no effect and ±100 for the full control effect
#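 Erythrocytes infected with P. falciparum carrying an integrated firefly luciferase reporter (2% hematocrit, 0.1% parasitemia final) were exposed to compounds in RPMI 1640 with 0.5% Albumax at 37 C, 5% CO2. Growth inhibition was scored as reduced luminescence.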
# Pf growth 96h – Primary qHTS for delayed death inhibitors of the malarial parasite plastid, 96 hour incubation. P. falciparum luciferase reporter growth, 96 h. Potency, µM (top dose mostly 28.7 µM), without a hit: at the highest dose activity change, negative = inhibition, actives largely listed as inhibitors. hit rate 6.9% among 320,000. AID 504834, 2011; also: potency is read from the fitted curve at half-maximal effect; % is scaled to controls: 0 for no effect and ±100 for the full control effect
#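 Readout is luminescence from an integrated firefly luciferase in P. falciparum. Red cells, 2% hematocrit and 0.05% parasitemia final, were cultured with compound through two parasite generations (96 hours) at 37 C, 5% CO2.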
# * hit, by the source's call; ? = inconclusive; . = no result shown; [ ] = dose if it differs, or a comment. Unless noted, calls follow the shape of the dose curve; as a rule, active = well fitted curve in the direction sought with a large enough effect; inconclusive = small, poorly fitted or top-dose-only effect, or another doubt; inactive = no such curve, though single readings can be large; an effect the other way counts as inactive or inconclusive.
SMILES,CHX counter,Shiga toxin inh,Sm TGR block,NS1 function inh,Pf growth 48h,Pf growth 96h
CCCCCc1ccc(OCCC[n+]2ccccc2)c(CCCCC)c1,-2.5,-12.1,4.0%,-37.7%,1.85µM*,?
CC(=O)C1=C(C)NC(SCC(=O)c2ccc(Cl)c(Cl)c2)=C(C#N)C1c1ccco1 (stereo not drawn),9.7,14.0,?,?,1.17µM*,-111.7%
CNC(=O)C1CCC(Cn2c(=O)c3sccc3n(CC(=O)N3CCCC3)c2=O)CC1 (stereo not drawn),.,.,-7.7%,.,.,.
Cc1ccc(C(=O)Nc2ccc(S(=O)(=O)Nc3cnc4ccccc4n3)cc2)cc1,20.0*,71.6,-13.9%,3.1%,51.3%,48.4%
O=C(CSc1ccccn1)Nc1ccc2c(c1)oc1ccccc12,41.6*,56.6*,-16.2%,-13.6%,33.0%,-1.6%
Cc1nn(CC(=O)NCc2ccco2)c(C)c1[N+](=O)[O-],1.2,-21.0,7.6%,3.9%,-6.2%,19.2%
CCCCCCc1nc(C(N)=O)c2[nH]c(=O)n(-c3ccccc3F)c2n1,8.3,-3.1,-13.8%,12.1%,1.8%,-1.0%
O=C(CCN1CCN(C(c2ccccc2)c2ccccc2)CC1)N/N=C/c1ccc(O)cc1O,-4.8,-16.6,-7.6%,14.8%,?,5.22µM*
Oc1ccccc1-c1cc(-c2ccc3c(c2)OCCO3)n[nH]1,31.6*,46.8,-15.1%,-32.7%,329.3%,198.2%
COc1ccc(S(=O)(=O)N2CCN(Cc3cccc(Cl)c3)CC2)cc1,-4.3,2.5,5.4%,-11.3%,0.1%,6.2%
CCOc1ccc(-c2nc(C#N)c(NCC3CCCO3)o2)cc1 (stereo not drawn),12.8,28.0,-5.3%,-78.1%,.,?
O=C(CCS(=O)(=O)c1ccccc1)N(Cc1cccnc1)c1nc2ccc(Cl)cc2s1,.,.,1.12µM*,.,.,.
CCCNC(=O)C1CC(=O)N(c2ccc(OCc3ccc(Cl)cc3)cc2)C1 (stereo not drawn),27.1*,.,-4.0%,12.8%,178.7%,10.3%
CCOc1ccc(NC(=O)CCNS(=O)(=O)c2ccc3c(c2)CC(C)N3C(C)=O)cc1 (stereo not drawn),-1.9,-1.4,-1.6%,-3.5%,?,-9.7%
Cc1ccc(-n2ncc3c2CC(C)(C)CC3NC(=O)CCN2CCCCC2=O)cc1 (stereo not drawn),-2.0,-7.1,-23.1%,-7.1%,-23.8%,-10.5%
CC(C)C(C)(C#N)NC(=O)CSc1nnc(C(F)(F)F)n1C (stereo not drawn),6.3,-17.8,11.4%,1.7%,76.4%,16.3%
Cc1ccc(C(=O)CCC(=O)N2CCN(c3ccc(F)cc3)CC2)cc1,-2.8,-4.5,-0.2%,-16.3%,6.1%,?
COc1ccccc1C(=O)NC(CCSC)C(=O)N1CCC(Cc2ccccc2)CC1 (stereo not drawn),.,.,2.2%,.,14.7µM*,?
COc1cc(/C=C/c2cccc[n+]2C)ccc1OCC(=O)Nc1cccc(Cl)c1,2.6,-8.9,-13.2%,-4.3%,0.928µM*,-8.2%
COc1ccc(CCNC(=O)Cn2c([N+](=O)[O-])cnc2C)cc1OC,-3.5,-22.2,0.0%,3.3%,23.6%,25.2%
COc1ccc(NC(=O)COc2ccc(/C=C/c3cc[n+](C)cc3)cc2OC)cc1,-2.4,-2.7,-6.9%,-4.3%,1.85µM*,-1.9%
CSc1ccc(/C=C(\C#N)C(=O)NC2CCCCC2)cc1,0.8,-3.5,4.2%,-2.1%,14.7%,?
COc1cc(C2C(C#N)=C(N)Oc3c2ccc2ccccc32)ccc1OCC(=O)Nc1ccccc1C (stereo not drawn),-1.4,-2.5,-23.8%,28.5%,10.4µM*,?
COc1ccc2cc3cc(C(=O)N4CCCC(C)C4)oc3nc2c1 (stereo not drawn),37.7*,82.0*,7.3%,-1.0%,18.1%,11.7µM*
O=C(NC1CCCCC1)c1cccc(N2C(=O)CCC2=O)c1,.,.,0.1%,.,27.4%,81.6%
SMILES,CHX counter,Shiga toxin inh,Sm TGR block,NS1 function inh,Pf growth 48h,Pf growth 96h
Cn1nc(C(F)(F)F)cc1-c1ccc(/C=C(\C#N)C(=O)c2ccccc2)s1,6.2,15.3,-6.2%,2.0%,0.0%,60.8%
Cc1ccccc1-n1c(SCc2ccc(Cl)cc2)nc2[nH]ncc2c1=O,.,.,10.6%,.,.,.
CNc1c(NS(=O)(=O)c2ccc3c(c2)CCCC3)c(=O)oc2ccccc12,4.7,-17.0,5.8%,-8.6%,5.5%,9.3%
O=C(NCc1ccccc1)c1cc[n+]([O-])cc1,1.1,2.5,-24.0%,4.3%,28.6%,?
CC(C)c1ccc(O)c(NC(=O)c2cncc(Br)c2)c1,18.5*,36.3*,-19.8%,-3.0%,?,?
O=C(Nc1ccccc1)c1ccc(CSc2ccccn2)cc1,35.8*,63.4*,9.8%,27.8%,275.8%,303.9%
Cc1ccc(-n2ncc3c(N(C)Cc4ccccc4)ncnc32)cc1,.,.,-3.7%,.,.,.
CCOC(=O)c1ccc(NC(=O)c2c(-c3c(F)cccc3Cl)noc2C)cc1,.,.,1.5%,.,.,.
COc1ccc(C(=S)N2CCCCC2)cc1Br,0.7,11.4,.,-0.8%,-9.7%,15.7%
Cc1ccc(SCC(=O)Nc2cc([N+](=O)[O-])ccc2O)cc1,27.9*,54.9*,-0.1%,-6.4%,31.1%,-15.6%
Cc1ccc(C)c(N(C)C(=O)CCS(=O)(=O)c2cccc3nonc23)c1,-5.5,-9.8,20µM*,-1.9%,-15.6%,20.6%
CCOc1ccc(-c2nc(CNC(=O)NC3CCCCC3)c(C)o2)cc1,.,.,-3.2%,.,.,.
NC(=O)c1nsc(C(=O)N(c2ccccc2)C(C(=O)NC2CCCC2)c2ccncc2)c1N (stereo not drawn),4.8,-5.6,5.6%,3.5%,29.4%,17.8%
Cc1nc2ccccc2c2oc(C(=O)NCCN3CCCCC3C)cc12 (stereo not drawn),1.7,-12.1,0.9%,-21.8%,?,?
COC(=O)Nc1nnc(-c2ccccc2Cl)s1,25.8*,65.1*,7.5%[11.4 µM],-80.2%,.,107.5%
Oc1ccc(N=Nc2n[nH]c(-c3ccccc3)n2)cc1,32.5*,88.7*,-7.1%,-15.3%,23.5%,?
CC(Oc1ccc(F)cc1)C(=O)Oc1ccc(N(C)S(=O)(=O)c2ccccc2)cc1 (stereo not drawn),.,.,-6.8%,.,0.5%,-6.3%
O=S1(=O)c2cccc3cccc(c23)N1CCCN1CCN(c2ccc(F)cc2)CC1,5.5,-9.3,.,.,-15.1%,-25.5%
O=C(NNc1nc(-c2ccc(Br)cc2)cs1)c1ccco1,31.4*,80.5*,.,17.6%,1.65µM*,-28.9%
Cc1cnc(CNC(=O)CC2C(=O)NCCN2Cc2cccc(F)c2F)cn1 (stereo not drawn),2.9,-8.0,17.8µM*,-6.4%,14.3%,?
COc1cccc(C(=O)N2CCN(C(=O)C3CC3)CC2)c1,-5.6,19.4,2.3%,7.3%,9.9%,11.7µM*
CC(C)CN1C(=O)C(=O)N(CC(=O)c2ccc[nH]2)C1=O,.,.,1.5%,.,20.1%,93.4%
COCCN1CCn2c(nc3cc(NC(=O)c4cccs4)ccc32)C1,23.2,46.8,17.8µM*,?,22.8%,.
CCN(CC)c1ccc2cc(C(=O)Nc3ccccn3)c(=O)oc2c1,78.5*,63.0*,-2.0%,-2.0%,139.6%,-1.1%

# High-throughput results as filed in PubChem BioAssay.
